# Data taken from PubChem BioAssay (NCI).
# The panel holds about 83,000 compounds, 20% with a hit somewhere; the sample as a whole holds those more often.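 Values shown are percent growth following 48 h exposure of cells in 96-well plates to a single concentration of compound; below 10 was considered active.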 Values without a mark were called inactive. Activity calls are given as the source filed them.
# Assays:
# Assay in all cases: NCI-60 one-dose screen, 48 h (100 = growth as untreated, 0 = no growth, -100 = all killed)
# Details in all cases: 10 µM unless noted
# DU-145 prostate = tested on: DU-145 prostate
# K-562 leukemia = tested on: K-562 leukemia
# MALME-3M melanoma = tested on: MALME-3M melanoma
# MDA-MB-231 breast = tested on: MDA-MB-231 breast
# RXF 393 renal = tested on: RXF 393 renal
# SF-268 CNS = tested on: SF-268 CNS
# SF-295 CNS = tested on: SF-295 CNS
# SF-539 CNS = tested on: SF-539 CNS
# UACC-257 melanoma = tested on: UACC-257 melanoma
# M14 melanoma = tested on: M14 melanoma
SMILES,growth (DU-145 prostate),growth (K-562 leukemia),growth (MALME-3M melanoma),growth (MDA-MB-231 breast),growth (RXF 393 renal),growth (SF-268 CNS),growth (SF-295 CNS),growth (SF-539 CNS),growth (UACC-257 melanoma),growth (M14 melanoma)
C=C1/C(=C\C=C2/CCC[C@]3(C)[C@@H]([C@H](C)CCCC(C)(C)O)CC[C@@H]23)C[C@@H](OC(=O)CBr)C[C@@H]1O,92.7%,30.8%,-67.3% (active),20.5%,93.3%,18%,94.6%,-43.1% (active),99.3%,84.4%
COc1ccc(-n2c(=O)n(-c3ccc(-c4nc5ccc(F)cc5s4)cc3)c(=O)c3cccnc32)cc1,106%,99.7%,101%,97.1%,129%,106%,94.5%,107%,94.7%,107%
O=C(Nc1ccc2c(c1)-c1ccccc1C2)C1CC(=O)N(c2ccc3c(c2)OCO3)C1 (stereo not given),52.1% [50 µM],57.5% [50 µM],58.1% [50 µM],59.9% [50 µM],56.6% [50 µM],69.2% [50 µM],47% [50 µM],-60.7% [50 µM] (active),69.5% [50 µM],62.7% [50 µM]
COc1cccc(C2C(C#N)=C(N)Oc3c2ccc2ccccc32)c1 (stereo not given),16.9%,6.44% (active),54.4%,24.2%,40.7%,30.9%,23.5%,-12% (active),82%,9.7% (active)
CO[C@H]1CC(c2ccc[nH]2)=N[C@]12O[C@@H](C)C[C@@H]1CCCCCCCc3ccc([nH]3)[C@H]12,30.3%,21.3%,-14.5% (active),14.1%,52.7%,48.6%,17.4%,20%,13.2%,13.2%
COc1cccc(NC(=O)c2sc3nc(C)c(C(=O)c4ccccc4)cc3c2N)c1,99.9%,64.4%,81.5%,91.6%,85.8%,87.6%,67.3%,86.5%,81.5%,80.6%
C=CCn1c(SCC(=O)Nc2ccc(C(=O)/C=C/c3cc(OC)c(OC)c(OC)c3)cc2)nnc1-c1cc(-c2ccc(S(N)(=O)=O)cc2)nc2ccccc12,105%,48.2%,97.1%,83.1%,64.6%,94.6%,99%,86.6%,96.1%,95.6%
CC/C(=C(/c1ccc(Cl)cc1)c1ccc(OCCN2CCCCCC2)cc1)c1ccccc1,97.2%,19.8%,98.5%,83%,72.5%,81.6%,98.3%,84.3%,92.4%,81.6%
Cc1cc([N+](=O)[O-])ccc1NC(=O)c1ccc2c(c1)nc(-c1ccccc1)n2C1CCCCC1,105%,49.9%,80.4%,84.4%,96.5%,77.1%,80.5%,92.2%,92.4%,74.9%
Oc1cccc(-c2nc(-c3n[nH]c(=S)n3-c3ccccc3)cc3c2[nH]c2ccccc23)c1,27.7%,11.1%,44.4%,45.7%,-15.7% (active),28.6%,3.87% (active),-15.2% (active),66.7%,24.6%
Cc1cc(=O)oc2cc(Oc3nc(-c4ccccc4)cn4c(-c5ccccc5)cnc34)ccc12,68%,61.8%,-9.77% (active),50.4%,28.3%,64.4%,54.2%,54.6%,65.7%,67.7%
Cc1oc2ccc(O)c(CN3CCCCCC3)c2c1C(=O)Nc1ccc(C(F)(F)F)cc1,64.8%,29.6%,49.9%,49%,50.4%,75.4%,48.8%,61.2%,82%,58.1%
CCCCC1=C(Br)C(=O)c2ncccc2C1=O,103%,30.2%,101%,77.6%,98.3%,95.5%,106%,94.5%,92.6%,98.2%
COC(=O)c1c(C(=O)OC)c2ccc3c4ncccc4ccc3n2c1C(=O)c1ccc(C)cc1,98.7%,85.8%,89.7%,84.1%,106%,98.5%,87.7%,97.6%,95.2%,90.1%
O=C(O)c1nn(-c2ccc(Cl)cc2)nc1N1CCCC1,91.3%,87.2%,90%,101%,85.4%,98.3%,90.5%,96.1%,94.7%,96.7%
CCCC1Cc2cc(-n3nc(C)c4c3CC(C)(C)CC4=O)cc(NC3CCC(O)CC3)c2C(=O)N1 (stereo not given),53.7%,14.3%,12.3%,-15.1% (active),65.3%,65.3%,21%,34.4%,37.1%,33.7%
CN1CC(c2ccccc2)C(C(=O)c2ccc(Br)cc2)C12C(=O)Nc1ccccc12 (stereo not given),104%,75.3%,99.4%,94.7%,92.6%,91.2%,93.9%,102%,103%,102%
COCCn1cc(-c2nc(-c3cc4cccnc4n3C)cs2)c2cc(OC)ccc21,76.7%,9.5% (active),108%,27.5%,78.3%,71.3%,66.1%,66.9%,74.3%,63.7%
Cc1cccc(C)c1NC(=O)Nc1ccccc1,9.29% (active),102%,98.4%,96.9%,87.3%,96.1%,66.7%,108%,98.2%,109%
CC(C)(C)[C@H](OCc1cn([C@H]2C[C@@H](O)[C@@H](CO)O2)c(=O)[nH]c1=O)c1ccc(C#Cc2ccccc2)cc1[N+](=O)[O-],86.4%,60.5%,84%,91.7%,47.2%,81.5%,82%,97.1%,83.5%,45.1%
CC1(C)CC(=O)C2=C(C1)OC(C(=O)c1ccccc1)C2c1cccc(Oc2ccccc2)c1 (stereo not given),68.1%,31.7%,59.5%,50.4%,42.8%,44.6%,32.6%,63.9%,45.5%,36.8%
O=C(/C=C/c1ccc(Cl)cc1)c1ccc(Nc2ccnc3cc(Cl)ccc23)cc1,145%,27.8%,79.9%,48.4%,-41.4% (active),164%,9.54% (active),122%,93.4%,84.5%
O=C(Oc1ccccc1)c1cc(O)c(O)c(O)c1,76.2%,50.8%,88%,63.4%,110%,59.7%,73.5%,54%,112%,68.4%
CCN(CC)CCN1C(=O)c2c(c(C)c3c(oc4cc(OC)ccc43)c2C)C1=O,75.1%,-29.2% (active),102%,58.4%,73.1%,89.6%,89.4%,70.6%,127%,98.9%
